Drawing on PubChem BioAssay (EPA / NIEHS), this text covers AC50 and outcome for five compounds.

Assay [1] addresses human Thromboxane A2 Receptor (TXA2), TBXA2R (gene 6915) (UniProt P21731). Description: NVS_GPCR_hTXA2: NovaScreen (NVS) G Protein-Coupled Receptor Assay for human Thromboxane A2 Receptor (TXA2) (AID 2283282).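 Note: actives reduce bound radioligand signal relative to DMSO baseline.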 In short, it runs like this:
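Screening ran at 25 uM in duplicate, with concentration series for confirmed actives. Each test measures radioligand binding to human platelet protein after 1 h, cell-free, using filter-based scintillation detection of signal loss relative to DMSO.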

Assay [2] relates to 5-hydroxytryptamine receptor 2C (pig). Kind of assay: NVS_GPCR_p5HT2C: NovaScreen (NVS) G Protein-Coupled Receptor Assay for pig Serotonin, 5-Hydroxytryptamine Receptor 2C (5HT2C) (AID 2283288). In short, it runs like this:
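Radioligand displacement on membranes from pig choroid plexus, detected by filter scintillation counting after 1 h. Tested first at a single 25 uM in duplicate, then in concentration-response for actives; DMSO served as baseline.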

Assay [3] has as its target human Opioid Receptor Mu (Opiate Mu), OPRM1 (gene 4988) (UniProt P35372). Kind of assay: NVS_GPCR_hOpiate_mu: NovaScreen (NVS) G Protein-Coupled Receptor Assay for human Opioid Receptor Mu (Opiate Mu) (AID 2283290).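 Note: hits lower bound tracer signal versus DMSO meaning displacement of the ligand.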 In outline: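 Here, radioligand binding to CHO-extracted receptor was measured after 2.5 h using filter-based scintillation detection. Initial single-concentration screening used 25 uM in duplicate with plate controls; confirmed actives went to concentration-response testing.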

Assay [4] concerns the target guinea pig Serotonin, 5-Hydroxytryptamine Receptor 4 (5HT4), HTR4 (gene 100135548) (UniProt O70528). Kind of assay: NVS_GPCR_g5HT4: NovaScreen (NVS) G Protein-Coupled Receptor Assay for guinea pig Serotonin, 5-Hydroxytryptamine Receptor 4 (5HT4) (AID 2283294). In outline: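 Compounds first screened in duplicate at 25 uM, actives followed up in concentration series. Binding measured as displacement of specific radioligand from guinea pig striatal membranes, 1 h, filter-based scintillation read-out versus DMSO baseline.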

Assay [5] has as its target human Opioid Receptor Delta 1 (Opiate D1), OPRD1 (gene 4985) (UniProt P41143). Description: NVS_GPCR_hOpiate_D1: NovaScreen (NVS) G Protein-Coupled Receptor Assay for human Opioid Receptor Delta 1 (Opiate D1) (AID 2283280). In outline: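 Membrane preparations from CHO cells bearing the human receptor were incubated 1 h with test chemical, and bound radioligand was counted after filtration. Actives from 25 uM duplicate screening were retested in concentration-response.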

The target in assay [6] is human Orphanin, Opioid Related Nociceptin Receptor 1 (ORL1), OPRL1 (gene 4987) (UniProt P41146). Kind of assay: NVS_GPCR_hORL1: NovaScreen (NVS) G Protein-Coupled Receptor Assay for human Orphanin, Opioid Related Nociceptin Receptor 1 (ORL1) (AID 2283283). In outline: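 Cell-free binding using HEK293-derived receptor protein: radioligand displacement measured by filter scintillation 1 hour after dosing. Primary testing at 25 uM in duplicate, followed by singleton concentration series up to 50 uM; DMSO served as negative control.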

Assay [7] deals with mouse Cholecystokinin, CCK1 Receptor (CCKA), Cckar (gene 12425) (UniProt O08786). Description: NVS_GPCR_mCCKAPeripheral: NovaScreen (NVS) G Protein-Coupled Receptor Assay for mouse Cholecystokinin, CCK1 Receptor (CCKA) (AID 2283285). In outline: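 Chemicals were first screened in duplicate at 25 uM, with those meeting threshold (e.g., 30% inhibition) retested in singleton concentration series to 50 uM maximum. Binding of radioligand to mouse pancreatic membranes was read after 2 h by filtration and scintillation counting.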

In assay [8] the target is rat Adrenergic, Alpha 1, Non-selective Receptor (Adra1), Adra1a (gene 29412) (UniProt P43140). Description: NVS_GPCR_rAdra1_NonSelective: NovaScreen (NVS) G Protein-Coupled Receptor Assay for rat Adrenergic, Alpha 1, Non-selective Receptor (Adra1) (AID 2283289). In outline:
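Chemicals first screened in duplicate at 25 uM, then actives tested in concentration series up to 50 uM. Binding measured as displacement of radioligand from rat forebrain membrane receptors, 1 h, filtration with scintillation readout; DMSO baseline.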

In assay [9] the target is mouse Cholecystokinin, CCK2 Receptor (CCKB), Cckbr (gene 12426) (UniProt P56481). Kind of assay: NVS_GPCR_mCKKBCentral: NovaScreen (NVS) G Protein-Coupled Receptor Assay for mouse Cholecystokinin, CCK2 Receptor (CCKB) (AID 2283293). In outline: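 Mouse forebrain membrane preparation incubated 2 h with chemical and radioligand; bound radioactivity counted after filtration. Single-concentration duplicate screen at 25 uM, then concentration series to 50 uM max for hits, DMSO as baseline.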

Assay [10] has as its target rat Adrenergic Receptor, Alpha 2 (Adra2), Non-selective Binding, Adra2a (gene 25083) (UniProt P22909). Description: NVS_GPCR_rAdra2_NonSelective: NovaScreen (NVS) G Protein-Coupled Receptor Assay for rat Adrenergic Receptor, Alpha 2 (Adra2), Non-selective Binding (AID 2283299). In outline: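 Filter-based scintillation counting of radioligand binding to rat cortical membrane receptors, measured 1.25 hours post-dosing; loss of signal versus DMSO indicates displacement. Initial single-concentration duplicate at 25 uM, then concentration series.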

The target of assay [11] is rat Gamma-Aminobutyric Acid Type B Receptor (GABBR), Gabbr1 (gene 81657) (UniProt Q9Z0U4). Kind of assay: NVS_GPCR_rGABBR: NovaScreen (NVS) G Protein-Coupled Receptor Assay for rat Gamma-Aminobutyric Acid Type B Receptor (GABBR) (AID 2283301). In outline: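 Rat cortical membrane preparation, competitive radioligand binding for 1 h with filtration and scintillation readout. Actives from duplicate single-point 25 uM screening proceeded to concentration series with 50 uM top concentration.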

Assay [12] has as its target rat Serotonin, 5-Hydroxytryptamine Receptor (5HT), Non-Selective Binding, Htr1a (gene 24473) (UniProt P19327). Description: NVS_GPCR_r5HT_NonSelective: NovaScreen (NVS) G Protein-Coupled Receptor Assay for rat Serotonin, 5-Hydroxytryptamine Receptor (5HT), Non-Selective Binding (AID 2283295). In short, it runs like this:
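Rat cortex membrane preparation incubated 1 h with radioligand and test chemical; bound radioactivity counted after filtration. Screening began in duplicate at 25 uM with concentration-series follow-up; fitting relative to DMSO.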

Assay [13] deals with human Neurotensin Receptor (NTS), NTSR1 (gene 4923) (UniProt P30989). Kind of assay: NVS_GPCR_hNTS: NovaScreen (NVS) G Protein-Coupled Receptor Assay for human Neurotensin Receptor (NTS) (AID 2283279). In short, it runs like this: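 Compounds competed with a radiolabelled ligand for binding to CHO-derived human neurotensin receptor; bound signal counted after filtration, 1 h. Screened first at a single concentration of 25 uM in duplicate, then concentration series to 50 uM maximum for actives.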

Assay [14] concerns the target human Vasopressin 1A Receptor (V1A), AVPR1A (gene 552) (UniProt P37288). Description: NVS_GPCR_hV1A: NovaScreen (NVS) G Protein-Coupled Receptor Assay for human Vasopressin 1A Receptor (V1A) (AID 2283284). In short, it runs like this: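 Single-concentration duplicate screen at 25 uM, with concentration-response follow-up (top 50 uM) for actives. The assay measured displacement of a radioligand from human platelet-derived receptor after 1.5 h, detected by filtration and scintillation counting.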

Values joined by “and” are separate entries in the source; they are usually repeats but may differ in a detail not shown here. Equal values may be shown once. Records with an inconclusive call do not appear. Active and inactive are the calls of the source. Rule for the calls: active = hit-call score of the fitted dose curve at least 0.9, where 1 is the maximum; inconclusive = response in the unintended direction; inactive = score below 0.9.

human Opioid Receptor Mu (Opiate Mu), OPRM1 (gene 4988), sequence (P35372 whole entry, looked up): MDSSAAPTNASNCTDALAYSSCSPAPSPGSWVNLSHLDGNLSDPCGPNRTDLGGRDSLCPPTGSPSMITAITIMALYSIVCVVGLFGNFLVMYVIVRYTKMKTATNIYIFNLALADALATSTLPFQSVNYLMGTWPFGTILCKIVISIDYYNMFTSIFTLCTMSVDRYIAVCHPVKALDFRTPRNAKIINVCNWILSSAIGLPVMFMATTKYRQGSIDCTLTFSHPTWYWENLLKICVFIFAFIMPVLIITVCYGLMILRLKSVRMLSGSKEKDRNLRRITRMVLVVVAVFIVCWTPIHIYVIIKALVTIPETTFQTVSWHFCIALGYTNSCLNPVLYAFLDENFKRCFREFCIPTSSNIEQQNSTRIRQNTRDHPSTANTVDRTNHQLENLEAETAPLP
human Thromboxane A2 Receptor (TXA2), TBXA2R (gene 6915), sequence (P21731 whole entry, looked up): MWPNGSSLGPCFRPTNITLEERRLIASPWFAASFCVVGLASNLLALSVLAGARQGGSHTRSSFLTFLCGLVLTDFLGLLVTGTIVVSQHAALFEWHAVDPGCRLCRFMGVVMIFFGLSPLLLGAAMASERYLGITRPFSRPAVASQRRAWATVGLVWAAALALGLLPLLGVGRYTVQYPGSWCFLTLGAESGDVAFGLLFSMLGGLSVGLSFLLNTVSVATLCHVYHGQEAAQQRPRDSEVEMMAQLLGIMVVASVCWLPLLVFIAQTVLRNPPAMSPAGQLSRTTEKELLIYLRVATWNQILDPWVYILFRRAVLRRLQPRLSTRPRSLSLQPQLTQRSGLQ
guinea pig Serotonin, 5-Hydroxytryptamine Receptor 4 (5HT4), HTR4 (gene 100135548), sequence (O70528 whole entry, looked up): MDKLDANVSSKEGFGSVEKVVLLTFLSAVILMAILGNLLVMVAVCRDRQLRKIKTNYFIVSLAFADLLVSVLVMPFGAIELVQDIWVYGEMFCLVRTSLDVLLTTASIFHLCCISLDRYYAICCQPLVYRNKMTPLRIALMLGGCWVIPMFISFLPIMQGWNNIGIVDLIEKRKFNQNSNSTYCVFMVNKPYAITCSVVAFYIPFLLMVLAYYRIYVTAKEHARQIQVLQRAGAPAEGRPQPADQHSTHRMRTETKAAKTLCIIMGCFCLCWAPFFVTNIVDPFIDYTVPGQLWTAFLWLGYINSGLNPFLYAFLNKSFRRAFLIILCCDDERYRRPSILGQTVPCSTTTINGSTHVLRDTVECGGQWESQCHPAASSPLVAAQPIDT
mouse Cholecystokinin, CCK1 Receptor (CCKA), Cckar (gene 12425), sequence (O08786 whole entry, looked up): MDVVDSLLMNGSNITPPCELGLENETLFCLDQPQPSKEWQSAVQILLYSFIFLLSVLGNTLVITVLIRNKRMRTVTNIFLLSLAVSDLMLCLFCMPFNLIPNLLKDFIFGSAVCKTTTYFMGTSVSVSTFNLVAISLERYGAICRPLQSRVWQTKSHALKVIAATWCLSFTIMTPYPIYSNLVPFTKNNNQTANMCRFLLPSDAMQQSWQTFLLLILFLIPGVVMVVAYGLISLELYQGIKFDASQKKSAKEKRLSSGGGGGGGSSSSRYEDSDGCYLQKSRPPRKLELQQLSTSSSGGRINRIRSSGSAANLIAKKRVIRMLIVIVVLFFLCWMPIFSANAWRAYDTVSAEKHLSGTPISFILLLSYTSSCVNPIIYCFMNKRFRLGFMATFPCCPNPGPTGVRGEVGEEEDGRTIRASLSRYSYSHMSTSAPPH
rat Adrenergic Receptor, Alpha 2 (Adra2), Non-selective Binding, Adra2a (gene 25083), sequence (P22909 whole entry, looked up): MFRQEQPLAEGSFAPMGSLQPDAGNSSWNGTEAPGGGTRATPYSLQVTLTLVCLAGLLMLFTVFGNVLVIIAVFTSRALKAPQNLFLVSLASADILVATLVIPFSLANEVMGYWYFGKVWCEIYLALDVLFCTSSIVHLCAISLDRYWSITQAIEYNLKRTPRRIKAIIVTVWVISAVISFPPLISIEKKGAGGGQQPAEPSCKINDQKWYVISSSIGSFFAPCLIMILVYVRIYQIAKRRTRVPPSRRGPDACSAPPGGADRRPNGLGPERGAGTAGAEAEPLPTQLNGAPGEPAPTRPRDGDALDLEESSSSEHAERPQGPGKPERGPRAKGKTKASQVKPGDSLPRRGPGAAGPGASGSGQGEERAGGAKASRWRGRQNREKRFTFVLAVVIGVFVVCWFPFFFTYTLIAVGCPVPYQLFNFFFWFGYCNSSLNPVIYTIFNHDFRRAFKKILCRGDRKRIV
rat Adrenergic, Alpha 1, Non-selective Receptor (Adra1), Adra1a (gene 29412), sequence (P43140 whole entry, looked up): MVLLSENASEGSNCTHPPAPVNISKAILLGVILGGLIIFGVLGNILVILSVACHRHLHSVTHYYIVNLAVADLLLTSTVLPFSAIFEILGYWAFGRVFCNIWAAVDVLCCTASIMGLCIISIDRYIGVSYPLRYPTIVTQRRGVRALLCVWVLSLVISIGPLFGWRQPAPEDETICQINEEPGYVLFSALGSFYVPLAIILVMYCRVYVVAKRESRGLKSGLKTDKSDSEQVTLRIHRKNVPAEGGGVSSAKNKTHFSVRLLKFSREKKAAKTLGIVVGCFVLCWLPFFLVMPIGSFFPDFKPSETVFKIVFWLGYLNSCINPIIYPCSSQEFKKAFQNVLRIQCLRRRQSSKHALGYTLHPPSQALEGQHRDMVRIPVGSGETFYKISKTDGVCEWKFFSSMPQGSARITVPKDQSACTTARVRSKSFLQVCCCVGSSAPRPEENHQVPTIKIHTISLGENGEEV
human Orphanin, Opioid Related Nociceptin Receptor 1 (ORL1), OPRL1 (gene 4987), sequence (P41146 whole entry, looked up): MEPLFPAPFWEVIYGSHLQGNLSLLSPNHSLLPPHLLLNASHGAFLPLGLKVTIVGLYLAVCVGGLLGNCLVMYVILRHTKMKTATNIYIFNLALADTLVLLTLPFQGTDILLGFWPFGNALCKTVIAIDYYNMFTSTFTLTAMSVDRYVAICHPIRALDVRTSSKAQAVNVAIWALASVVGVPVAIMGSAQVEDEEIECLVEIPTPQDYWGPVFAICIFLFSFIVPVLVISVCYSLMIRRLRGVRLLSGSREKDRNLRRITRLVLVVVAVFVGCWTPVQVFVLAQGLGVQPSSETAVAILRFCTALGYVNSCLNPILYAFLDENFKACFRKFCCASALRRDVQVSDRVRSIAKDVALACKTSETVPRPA
human Opioid Receptor Delta 1 (Opiate D1), OPRD1 (gene 4985), sequence (P41143 whole entry, looked up): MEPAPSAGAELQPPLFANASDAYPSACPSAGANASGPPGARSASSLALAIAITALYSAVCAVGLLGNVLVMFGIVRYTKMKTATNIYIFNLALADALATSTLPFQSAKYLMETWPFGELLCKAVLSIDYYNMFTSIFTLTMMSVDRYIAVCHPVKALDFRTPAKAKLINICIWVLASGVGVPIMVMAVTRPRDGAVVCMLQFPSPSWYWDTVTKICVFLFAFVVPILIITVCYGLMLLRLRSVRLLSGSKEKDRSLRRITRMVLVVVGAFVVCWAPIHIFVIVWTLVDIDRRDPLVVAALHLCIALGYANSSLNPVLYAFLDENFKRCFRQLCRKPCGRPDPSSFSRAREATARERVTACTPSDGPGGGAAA
rat Gamma-Aminobutyric Acid Type B Receptor (GABBR), Gabbr1 (gene 81657), sequence (Q9Z0U4 whole entry, looked up): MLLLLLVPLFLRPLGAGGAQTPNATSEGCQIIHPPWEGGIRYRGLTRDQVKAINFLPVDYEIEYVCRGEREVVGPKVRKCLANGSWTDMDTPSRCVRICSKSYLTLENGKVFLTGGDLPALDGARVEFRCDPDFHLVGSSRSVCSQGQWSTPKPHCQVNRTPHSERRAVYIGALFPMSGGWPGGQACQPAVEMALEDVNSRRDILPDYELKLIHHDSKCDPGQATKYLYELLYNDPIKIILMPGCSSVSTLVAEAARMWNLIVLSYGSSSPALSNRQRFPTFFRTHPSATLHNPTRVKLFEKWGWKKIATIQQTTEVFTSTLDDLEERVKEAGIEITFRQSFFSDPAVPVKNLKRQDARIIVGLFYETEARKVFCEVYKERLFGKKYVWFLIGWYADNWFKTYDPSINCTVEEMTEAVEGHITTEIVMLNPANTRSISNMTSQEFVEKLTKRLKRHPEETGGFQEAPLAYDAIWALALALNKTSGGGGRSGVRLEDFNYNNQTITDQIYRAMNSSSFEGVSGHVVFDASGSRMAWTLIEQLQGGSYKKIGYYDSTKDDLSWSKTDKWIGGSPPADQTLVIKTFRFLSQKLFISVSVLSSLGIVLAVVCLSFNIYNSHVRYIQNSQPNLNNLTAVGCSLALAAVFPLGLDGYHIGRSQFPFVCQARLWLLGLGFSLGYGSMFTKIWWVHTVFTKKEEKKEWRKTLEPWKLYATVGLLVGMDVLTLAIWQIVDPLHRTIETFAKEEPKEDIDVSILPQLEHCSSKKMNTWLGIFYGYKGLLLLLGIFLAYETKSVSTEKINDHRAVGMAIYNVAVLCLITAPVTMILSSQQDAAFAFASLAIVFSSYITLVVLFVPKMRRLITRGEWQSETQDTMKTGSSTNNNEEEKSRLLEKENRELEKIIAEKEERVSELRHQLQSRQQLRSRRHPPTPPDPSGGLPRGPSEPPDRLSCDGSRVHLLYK
mouse Cholecystokinin, CCK2 Receptor (CCKB), Cckbr (gene 12426), sequence (P56481 whole entry, looked up): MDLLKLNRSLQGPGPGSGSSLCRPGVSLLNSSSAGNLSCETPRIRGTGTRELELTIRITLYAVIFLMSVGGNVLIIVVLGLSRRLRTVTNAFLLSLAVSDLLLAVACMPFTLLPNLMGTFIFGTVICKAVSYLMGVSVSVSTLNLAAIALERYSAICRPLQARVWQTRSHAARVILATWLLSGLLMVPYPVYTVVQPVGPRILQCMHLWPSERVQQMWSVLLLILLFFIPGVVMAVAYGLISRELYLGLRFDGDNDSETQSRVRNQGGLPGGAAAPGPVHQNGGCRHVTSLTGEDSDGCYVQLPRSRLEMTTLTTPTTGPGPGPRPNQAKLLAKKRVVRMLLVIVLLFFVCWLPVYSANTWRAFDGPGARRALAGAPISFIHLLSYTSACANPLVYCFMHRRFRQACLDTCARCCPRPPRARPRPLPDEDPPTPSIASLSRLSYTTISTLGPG

The AC50 is the midpoint of the concentration-response curve, whichever way the signal moves. Consider `CN(C[C@@H](CC[N+]12CCC(C3CCCCC3)(CC1)CC2)c1ccc(Cl)c(Cl)c1)C(=O)c1cc(C(F)(F)F)cc(C(F)(F)F)c1`, for which the AC50 in assay [1] is 25 µM (active); in assay [2], 25 µM (active); in assay [3], 2.11 µM (active); in assay [4], 8.02 µM (active).
For the compound `CCN(Cc1cccc(S(=O)(=O)O)c1)c1ccc(C(=C2C=CC(=[N+](CC)Cc3cccc(S(=O)(=O)O)c3)C=C2)c2ccccc2S(=O)(=O)[O-])cc1`, in assay [1], the AC50 was 8.17 µM (active).
With `CC/C(=C(/CC)c1ccc(O)cc1)c1ccc(O)cc1`, the call in assay [5], in [8] and in assay [11] was inactive. The AC50 in assay [1] was 15.3 µM (active); in [6], 11.4 µM (active); in assay [7], 12.5 µM (active); in assay [2], 22.1 µM (active); in assay [3] it was 5.64 µM (active) and 4.96 µM (active) and 10.7 µM (active); in assay [9] it was 37.9 µM (active). In addition, the AC50 in [4] was 39.4 µM (active); in assay [10], 36.3 µM (active).
Take `CCOC(=O)O[C@H](C)OC(=O)c1ccc2c(c1)cc(C(=O)NC1CCN(C(C)C)CC1)n2Cc1cc(-c2ccc(Cl)s2)on1`: the AC50 in [5] is 3.36 µM (active); in assay [1], 23.6 µM (active); in [6], 4.46 µM (active); in assay [7] it was 22.9 µM (active); in [2], 21.3 µM (active); in assay [8] it was 33.1 µM (active). For the same compound, the AC50 in assay [3] is 2.94 µM (active); in assay [4], 23.6 µM (active); in assay [12], 11.1 µM (active); in assay [10] it was 5.66 µM (active).
Turning to `CCCCCCCCCCCC[N+](C)(C)C`, the half-maximal activity concentration (AC50) in assay [13] was 11.7 µM (active); in [7], 20.6 µM (active); in [2], 25 µM (active); in [4] it was 17.9 µM (active); in [10], 19.1 µM (active). Besides, the result in assay [14] and in assay [3] was inactive.
